# From PubChem BioAssay (NCI)
# Compounds without any hit were thinned out: in the full panel of roughly 83,000, 20% have a hit.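 Compound tested at a single concentration for 48 hours in 96-well plates; a percent growth value below 10 was scored as active.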 Values without a mark were called inactive. Activity calls are given as the source filed them.
# What was measured:
# Experiment in all cases: NCI-60 one-dose screen, 48 h (100 = growth as untreated, 0 = no growth, -100 = all killed)
# Conditions in all cases: 10 µM unless noted
# NCI-H23 lung = test system: NCI-H23 lung
# NCI-H226 lung = test system: NCI-H226 lung
# NCI-H322M lung = test system: NCI-H322M lung
# HOP-62 NSCLC = test system: HOP-62 NSCLC
# NCI-H460 lung = test system: NCI-H460 lung
# HOP-92 NSCLC = test system: HOP-92 NSCLC
# NCI-H522 lung = test system: NCI-H522 lung
# A549/ATCC NSCLC = test system: A549/ATCC NSCLC
# COLO 205 colon = test system: COLO 205 colon
# DU-145 prostate = test system: DU-145 prostate
# K-562 leukemia = test system: K-562 leukemia
# MALME-3M melanoma = test system: MALME-3M melanoma
# MDA-MB-231 breast = test system: MDA-MB-231 breast
# RXF 393 renal = test system: RXF 393 renal
# SF-268 CNS = test system: SF-268 CNS
# SF-295 CNS = test system: SF-295 CNS
# SF-539 CNS = test system: SF-539 CNS
# UACC-257 melanoma = test system: UACC-257 melanoma
# M14 melanoma = test system: M14 melanoma
# 786-0 renal = test system: 786-0 renal
Compound,growth (NCI-H23 lung),growth (NCI-H226 lung),growth (NCI-H322M lung),growth (HOP-62 NSCLC),growth (NCI-H460 lung),growth (HOP-92 NSCLC),growth (NCI-H522 lung),growth (A549/ATCC NSCLC),growth (COLO 205 colon),growth (DU-145 prostate),growth (K-562 leukemia),growth (MALME-3M melanoma),growth (MDA-MB-231 breast),growth (RXF 393 renal),growth (SF-268 CNS),growth (SF-295 CNS),growth (SF-539 CNS),growth (UACC-257 melanoma),growth (M14 melanoma),growth (786-0 renal)
CCO/C=N/C1=C(C#N)C(c2ccc(Cl)cc2)c2c(c3ccc(C)cc3[nH]c2=O)O1 (stereo unspecified),85.4%,78.9%,88%,70.7%,95%,50.7%,74.2%,90.2%,96.1%,103%,88.1%,81.8%,59.6%,73.9%,90.7%,89.6%,75.9%,97.2%,87.1%,
Cc1ccc(C(=O)C2=Cc3cc4ccccc4n3Cc3cnnn32)cc1,100%,98.1%,95.9%,87.4%,108%,86%,64.5%,99.2%,,113%,75.1%,116%,95.5%,95.3%,101%,114%,111%,98.8%,115%,94.6%
CCCCCc1cc[n+](CC(=O)c2ccc([N+](=O)[O-])cc2)cc1,69.6%,96.5%,107%,79.8%,49.6%,51.7%,45.7%,78.9%,,79.2%,34.7%,85.2%,70%,97.6%,87.3%,95.2%,96.9%,35.6%,,96.5%
CCN(CC)c1ccc(C(=N)c2ccc(N(CC)CC)cc2)cc1,-52.9% (active),-33.5% (active),16.2%,-82.7% (active),-44.5% (active),-30.6% (active),-62.4% (active),6.12% (active),-96.6% (active),,-4.1% (active),-32.6% (active),-63.3% (active),-31.5% (active),,-54.7% (active),-68.7% (active),-39.6% (active),,-55.2% (active)
NNc1cccc(/C=C/c2ccccc2)cc1=O,73.1%,83%,71.1%,71.1%,27.5%,59.8%,57.7%,64.6%,,68.2%,45.5%,103%,58.1%,91.9%,57.6%,,62.4%,95.3%,61.4%,69.1%
COc1ccc(OC)c(C2OC(c3ccc4ccccc4c3O)=NN2C(C)=O)c1 (stereo unspecified),80%,87.1%,77.5%,65.4%,43%,54.4%,35.6%,56.5%,,77.8%,31.3%,43.8%,91.1%,53.1%,80.3%,,65.5%,57.6%,54.6%,81.9%
O=C1C2(c3ccccc3)C(c3ccccc3)=C(c3ccccc3)C1(c1ccccc1)C1CC=CC12 (stereo unspecified),75.9%,74%,84.7%,102%,84.4%,1.51% (active),71.3%,78.3%,,101%,69.3%,82.9%,70.7%,84.6%,91.1%,68.1%,89.3%,78.4%,95.4%,85.9%
O=S(=O)(NCCNc1nccc(-c2c(-c3ccc(O)cc3)nc3sccn23)n1)c1cccc2ccccc12,98.1%,102%,98.1%,106%,106%,94.9%,91.5%,98.2%,,115%,91.4%,100%,110%,104%,99%,,100%,94.4%,105%,96.6%
CN(C)CC(C(=O)c1ccccc1)c1ccccc1 (stereo unspecified),58.2%,47.4%,106%,43.7%,79.5%,-0.711% (active),-77.5% (active),71.4%,,14.7%,,57.7%,80%,54.8%,5.71% (active),93.1%,33.7%,32.7%,-1.12% (active),74%
C=C[C@@H]1C[C@@H]2Cc3cc(Cl)ccc3N1O2,101%,88.9%,130%,94.8%,97.5%,67%,92.7%,100%,,111%,95.4%,88%,99.3%,104%,106%,100%,105%,99.2%,97.9%,102%
CCOC(=O)C1CCNC(=O)C1=O (stereo unspecified),107%,97%,144%,112%,113%,102%,116%,109%,,115%,109%,126%,106%,108%,108%,122%,112%,126%,,98%
Cc1ccc(/C=C2\CN(C(=O)CCN3CCC(=NO)CC3)C/C(=C\c3ccc(C)cc3)C2=O)cc1,7.62% (active),81%,16.8%,46.9%,-42.5% (active),72.2%,-28.6% (active),50.8%,,21.6%,4.38% (active),-27.6% (active),-13.8% (active),-77.7% (active),12.9%,-1.83% (active),-18% (active),44.9%,5.63% (active),-15.5% (active)
C=C[C@@H]1C[C@H](O)Cc2ccccc2N1,104%,111%,125%,99.2%,107%,137%,121%,95.4%,,115%,,113%,101%,120%,107%,109%,101%,104%,,112%
CC(C)(C)n1cc(-c2ccnc(NCCCNS(=O)(=O)c3ccc(Br)cc3)c2)c(-c2cccc(O)c2)n1,47.1%,40.4%,30.9%,46.8%,-21.2% (active),48.4%,13.5%,24.1%,,43%,-10.9% (active),-2.04% (active),8.91% (active),20.8%,31.1%,12%,15.7%,9.16% (active),5.23% (active),-2.1% (active)
CCCCOc1ccc(/C=C2/SC(N3CCCC3)=NC2=O)cc1,98.8%,85.5%,98.8%,99.3%,99%,86.8%,82.4%,94.7%,104%,80.9%,82%,97.9%,95.6%,90.9%,98.7%,93.8%,87.9%,102%,95.4%,
O=C1CCCCC1(c1ccccc1)c1ccccc1,98.8%,99.8%,111%,103%,103%,89.3%,99%,110%,109%,,,,101%,93.8%,98.2%,97%,94%,106%,99%,109%
CC(C)C(C(=O)NCCN1CCOCC1)N1C(=O)/C(=C/c2ccc(Br)cc2)SC1=S (stereo unspecified),98.4%,107%,100%,104%,101%,104%,95.9%,102%,111%,108%,96%,106%,108%,125%,94.2%,102%,98.6%,106%,90.7%,
